Source: PubChem BioAssay (National Center for Advancing Translational Sciences (NCATS))
Most compounds without a hit are left out; they make up all but 18% or so of the library.
Gal4-VP16 FLuc – Gal4-VP16 reporter inhibition counter-screen; Drosophila S2 Gal4-VP16 UAS-luciferase, luminescence, 20 h; Potency, µM (doses to about 53.6 µM), hits mostly inhibitors; hit rate 3.5% among 310,000;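 also: Gal4-VP16 expression switched on by copper sulfate through the metallothionein promoter; nearly all actives have a fitted effect of over 50% in size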
DT40 TDP1 CPT – DT40-hTDP1 cell growth loss with CPT | chicken DT40 Tdp1-/-;hTDP1 cells + 20 nM CPT, ATP luminescence, 48 h | hit rate 12% among 420,000 | Potency, µM (doses to about 46.2 µM), usual class: inhibitors; also: nearly all actives have a fitted effect of over 55% in size
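Chicken DT40 Tdp1-/- cells stably complemented with human TDP1 were seeded at 400 cells/well in medium containing 20 nM camptothecin, exposed to pin-transferred compounds, and grown at 37 °C for at least 48 hr. Viability was read as ATP luminescence.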
DT40 TDP1 no CPT – qHTS for Inhibitors of human tyrosyl-DNA phosphodiesterase 1 (TDP1): qHTS in cells in absence of CPT | DT40 Tdp1-/- hTDP1 cells, no CPT, ATP luminescence, 48 h | Potency, µM (series often up to 46.2 µM), hits mostly inhibitors | hit rate 15% among 420,000 | AID 686978, 2013; also: nearly all actives have a fitted effect of over 55% in size
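Compound effects on proliferation are scored in DT40 Tdp1-/-;hTDP1 cells in the absence of CPT. ATP levels (CellTiter-Glo luminescence) are recorded after a ≥48 hr, 37 °C incubation.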
RORg inh – blocks mouse ROR gamma transcriptional activity. P51450. Drosophila S2 Gal4-RORgamma UAS-luciferase reporter, 20 h. Potency, µM (top dose mostly 53.6 µM), actives largely listed as inhibitors. hit rate 5.4% among 310,000; also: nearly all actives have a fitted effect of over 60% in size
Target sequence (P51450 whole entry, looked up, the tested form may be a part): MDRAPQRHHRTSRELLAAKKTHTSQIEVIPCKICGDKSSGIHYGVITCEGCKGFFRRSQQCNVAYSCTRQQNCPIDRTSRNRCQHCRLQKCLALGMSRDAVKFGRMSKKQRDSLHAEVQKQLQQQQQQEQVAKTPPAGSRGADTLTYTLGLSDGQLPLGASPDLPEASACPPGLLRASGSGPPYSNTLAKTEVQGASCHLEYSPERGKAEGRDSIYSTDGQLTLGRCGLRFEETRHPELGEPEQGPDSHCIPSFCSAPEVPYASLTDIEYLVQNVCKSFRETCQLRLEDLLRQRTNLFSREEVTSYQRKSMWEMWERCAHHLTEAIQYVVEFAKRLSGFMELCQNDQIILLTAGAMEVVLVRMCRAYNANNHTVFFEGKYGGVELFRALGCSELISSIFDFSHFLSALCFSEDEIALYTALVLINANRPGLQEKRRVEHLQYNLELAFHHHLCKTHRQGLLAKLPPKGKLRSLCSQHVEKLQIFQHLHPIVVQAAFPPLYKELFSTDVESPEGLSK
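Drosophila Schneider cells stably carrying a metallothionein-driven Gal4 DBD–ROR gamma fusion and a UAS-Photinus luciferase reporter were exposed to compound for 1 hr, then induced with copper sulfate (700 uM final) for 20 hr at ambient temperature before luminescence reading.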
LDHA inh – blocks human lactate dehydrogenase A | hit rate 0.15% among 480,000 | AID 1347041 | purified LDHA, NADH/diaphorase-resazurin fluorescence; hits give low values | activity change, % (values are at about 110 or 230 µM) | P00338; in the data active = activity change below about -30%; inconclusive = mostly about -25% to -30%
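Human LDH5 at 2 nM final in Tris HCl pH 7.4 with 0.06 mM NADH and 0.2 mM pyruvate, reacted 5 minutes at room temperature. Remaining NADH coupled via diaphorase/resazurin; resorufin fluorescence read at 0 and 20 minutes, normalized to enzyme-free and DMSO wells.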
IL-1B inflam inh – inflammasome signaling inhibition, IL-1 beta readout | THP-1 LPS/ATP IL-1B secretion, AlphaLISA, 16 h; hits give low values | activity change, % at 57.5 µM | hit rate 4.7% among 360,000 | AID 743279; in the data active = activity change below about -50%; inconclusive = mostly about -30% to -49%
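Secreted IL-1B measured by AlphaLISA bead assay after 16 h compound exposure of THP-1 cells; compounds (final up to 57.5 uM) added 1 h before LPS (250 ng/mL) and ATP (1.25 mM) stimulation; lower signal means less secretion.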
Each line names hits and unclear results; the compound was inactive in the other large screens. Unless noted, calls follow the shape of the dose curve; as a rule, active = well fitted curve in the direction sought with a large enough effect; inconclusive = small, poorly fitted or top-dose-only effect, or another doubt; inactive = no such curve, though single readings can be large; an effect the other way counts as inactive or inconclusive.

Cn1ccnc1COc1ccc(CSc2nnnn2C(C)(C)C)cc1	none (no result: Gal4-VP16 FLuc, DT40 TDP1 CPT, DT40 TDP1 no CPT, RORg inh, IL-1B inflam inh)
CC(C)c1nc2cc(NC(=O)c3ccc(=O)[nH]c3)ccc2o1	none (no result: Gal4-VP16 FLuc, DT40 TDP1 CPT, DT40 TDP1 no CPT, RORg inh, IL-1B inflam inh)
CCCCCCn1c(SCCc2ccccc2)nc2c1c(=O)[nH]c(=O)n2C	none (no result: Gal4-VP16 FLuc, DT40 TDP1 CPT, DT40 TDP1 no CPT, RORg inh, IL-1B inflam inh)
Cc1c(C(=O)O)cccc1-c1ccc(/C=C2/NC(=O)N(c3ccccc3)C2=O)o1	DT40 TDP1 CPT inconclusive, DT40 TDP1 no CPT inconclusive
Cc1occc1-c1nnc(SC(C(=O)NCc2cccnc2)C(C)C)o1 (configuration not stated)	none (no result: Gal4-VP16 FLuc, DT40 TDP1 CPT, DT40 TDP1 no CPT, RORg inh, IL-1B inflam inh)
Cc1ccc(NC(=O)c2ccccc2OCC(=O)Nc2ccccc2F)cc1S(=O)(=O)N(C)C	DT40 TDP1 CPT 16.4µM, DT40 TDP1 no CPT 20.6µM (no result: Gal4-VP16 FLuc, RORg inh)
CCN(CC)CCNc1ccc(CO)c2oc3ccccc3c(=O)c12	DT40 TDP1 CPT 8.2µM, DT40 TDP1 no CPT 8.2µM, IL-1B inflam inh -55 (no result: Gal4-VP16 FLuc, RORg inh)
CCC(=O)NC(=S)NNC(=O)c1ccc([N+](=O)[O-])cc1	DT40 TDP1 CPT inconclusive, DT40 TDP1 no CPT 18.4µM, RORg inh inconclusive
O=[N+]([O-])c1ccc(NC(=S)N2CCN(S(=O)(=O)c3ccccc3)CC2)cc1	DT40 TDP1 CPT inconclusive
CCOc1ccc(NC(=O)c2sc(N3CCOCC3)nc2-c2ccccc2)cc1	DT40 TDP1 CPT inconclusive, DT40 TDP1 no CPT 23.1µM, RORg inh inconclusive
CCn1c(SCC(=O)N(C)C)nc2cc(S(=O)(=O)N3CCOCC3)ccc21	none (no result: Gal4-VP16 FLuc, RORg inh)
CC(C)NC(=O)/C(C#N)=C/c1cccc(NC(=O)c2ccccc2Cl)c1	Gal4-VP16 FLuc inconclusive, DT40 TDP1 CPT inconclusive, DT40 TDP1 no CPT 14.6µM, RORg inh inconclusive, IL-1B inflam inh -103.9
COc1cc(SC)ccc1C(=O)Oc1ccc(C(C)=O)cc1	none (no result: Gal4-VP16 FLuc, DT40 TDP1 CPT, DT40 TDP1 no CPT, RORg inh, IL-1B inflam inh)
Cc1ccc(O)c(-c2[nH]ncc2C(=O)c2ccc(Cl)cc2)c1	IL-1B inflam inh -85.6
Cc1cccc(NC(=O)CSCC(=O)Nc2cc(S(=O)(=O)N3CCOCC3)ccc2OC(C)C)c1	DT40 TDP1 no CPT inconclusive (no result: Gal4-VP16 FLuc, RORg inh)
CCc1ccc(NC(=S)N(Cc2ccccc2)Cc2ccccn2)cc1	Gal4-VP16 FLuc inconclusive, DT40 TDP1 CPT 11.6µM, DT40 TDP1 no CPT 4.61µM, RORg inh 0.316µM, IL-1B inflam inh -60.1
O=c1cc(C(F)(F)F)oc2c1ccc1ccccc12	none
CCn1ccc(C(=O)Nc2cccc(Cl)c2)n1	none
O=C(Nc1c(NCC2CCCCC2)c2ccccc2oc1=O)c1cccc(F)c1	none (no result: Gal4-VP16 FLuc, DT40 TDP1 CPT, DT40 TDP1 no CPT, RORg inh, IL-1B inflam inh)
Cc1ccccc1-c1nc(CN2CCC(C(=O)NCc3ccc(F)cc3)CC2)c(C)o1	DT40 TDP1 CPT 16µM, DT40 TDP1 no CPT 21µM (no result: Gal4-VP16 FLuc, RORg inh, IL-1B inflam inh)
N#CCCn1cc(-c2csc(NC3CC3)n2)c2ccccc21	none (no result: Gal4-VP16 FLuc, DT40 TDP1 CPT, DT40 TDP1 no CPT, RORg inh, IL-1B inflam inh)
O=C(C[C@H]1C(=O)N(C2CCCCC2)C[C@@H]1Cc1ccccc1)Nc1ccccc1	DT40 TDP1 CPT inconclusive, DT40 TDP1 no CPT 15.8µM, IL-1B inflam inh inconclusive
COCCn1c(SCC(=O)c2ccccc2)nc2c(c1=O)SC(C)C2 (configuration not stated)	DT40 TDP1 CPT 23µM, DT40 TDP1 no CPT inconclusive
COc1cccc(NC(=O)CSc2nc3ccccc3c3nc4ccccc4n23)c1	DT40 TDP1 CPT 12µM, DT40 TDP1 no CPT 16µM
Cc1cccc(OCC(=O)Nc2cccc(-c3nc4ccc(C)cc4o3)c2)c1	none (no result: Gal4-VP16 FLuc, DT40 TDP1 CPT, DT40 TDP1 no CPT, RORg inh, IL-1B inflam inh)
O=C(NCc1cccn1Cc1ccc(F)cc1)NC12CC3CC(CC(C3)C1)C2	none (no result: Gal4-VP16 FLuc, DT40 TDP1 CPT, DT40 TDP1 no CPT, RORg inh, IL-1B inflam inh)
CNC(=O)CN(C)c1nc(-c2ccncc2)nc2ccccc12	none (no result: Gal4-VP16 FLuc, DT40 TDP1 CPT, DT40 TDP1 no CPT, RORg inh, IL-1B inflam inh)
Cc1ccnc(NC(c2cc(C)ccc2O)c2ccc3cccnc3c2O)c1 (configuration not stated)	DT40 TDP1 CPT inconclusive, DT40 TDP1 no CPT 10.3µM (no result: Gal4-VP16 FLuc, RORg inh, IL-1B inflam inh)
CC(NC(=O)c1cc(COc2ccccc2)on1)c1nccs1 (configuration not stated)	DT40 TDP1 CPT inconclusive
O=C(Nc1nnc(-c2cc(Cl)ccc2Cl)o1)c1ccc2c(c1)OCCO2	DT40 TDP1 CPT inconclusive, DT40 TDP1 no CPT 16.4µM (no result: Gal4-VP16 FLuc, RORg inh, IL-1B inflam inh)
COc1ccc2c(C#CCCO)c(-c3ccc(S(C)(=O)=O)cc3)sc2c1	DT40 TDP1 CPT inconclusive, DT40 TDP1 no CPT inconclusive (no result: Gal4-VP16 FLuc, RORg inh)
Cc1ccc(CN(C(=O)COc2ccccc2[N+](=O)[O-])c2ccccn2)o1	DT40 TDP1 CPT inconclusive, DT40 TDP1 no CPT inconclusive (no result: Gal4-VP16 FLuc, RORg inh, IL-1B inflam inh)
Cc1cc(N2CCCC2)c(F)cc1/C=C\[N+](=O)[O-]	DT40 TDP1 CPT 23µM, DT40 TDP1 no CPT inconclusive, IL-1B inflam inh -68
CC(C)CNC(=O)c1ccc(NC(=O)C2CCCCC2)cc1	none (no result: Gal4-VP16 FLuc, DT40 TDP1 CPT, DT40 TDP1 no CPT, RORg inh, IL-1B inflam inh)
CN(C(=O)c1cccc(NC(=O)Cc2ccc(NC(=O)C3CCCN(C(=O)CCc4ccccc4)C3)cc2)c1)C1CC1 (configuration not stated)	DT40 TDP1 CPT inconclusive, DT40 TDP1 no CPT 16.4µM (no result: Gal4-VP16 FLuc, RORg inh)
COc1ccc(CCN(C)C(=O)c2cc(-c3ccccc3)nc3ccccc23)cc1OC	DT40 TDP1 CPT inconclusive, DT40 TDP1 no CPT 23µM, RORg inh inconclusive
Nc1ccc(S(=O)(=O)Nc2cccc3cccnc23)cc1	Gal4-VP16 FLuc 11µM, RORg inh 4µM (no result: DT40 TDP1 CPT, DT40 TDP1 no CPT, LDHA inh, IL-1B inflam inh)
O=C(Nc1ccc(F)cc1)NC1(C(=O)NCc2cccs2)CCCCC1	none
Cc1ccc(NC(=O)C2=Cc3sc4c(c3CS2)CCCC4)cc1C	none (no result: Gal4-VP16 FLuc, DT40 TDP1 CPT, DT40 TDP1 no CPT, RORg inh, IL-1B inflam inh)
CCCCNCCOCCOc1ccc(C)cc1Br	DT40 TDP1 CPT 16.4µM, DT40 TDP1 no CPT 23.1µM
CCCCOC(=O)c1ccc(NC(=O)c2cc(Cl)c(Cl)cc2C(=O)O)cc1	none
